Consider eleven molecules from PubChem BioAssay (NCATS).

Assay [1] in a line: Primary qHTS for inhibitors of La Crosse Virus (LACV) - induced cell death in SH-SY5Y cells (AID 1508616).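 Note: top concentration of the series differs between compounds; 0% = infected DMSO wells and 100% = uninfected DMSO wells; higher means more rescue of cells from virus-induced death.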 The procedure, abridged:
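Rescue of virus-induced death was read as ATPLite luminescence after 6 days at 37C, scaled between DMSO wells with LACV and without virus. Cells were SH-SY5Y, 6000/well, infected at 0.01 MOI after compound addition.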

Assay [2] addresses Calcium and integrin-binding protein 1 (Homo sapiens) (UniProt Q99828). The experiment in a line: Primary qHTS for Identification of Calcium Integrin Binding Protein 1 (CIB1) Competitor (AID 1508620). Note: top concentration of the series differs between compounds; % is set by controls: 0 for no effect and ±100 for the full control effect. The procedure, abridged: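 Fluorescence polarization competition: GST-tagged CIB1 (1 uM final) preincubated with compound 15 min at room temperature, then FITC-labelled alphaIIb peptide (100 nM final) added. After 15 min at room temperature, polarization read at Ex 480/Em 540.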
On the technique in general: In qHTS, concentration-response curves come from the screen itself.

Assay [3] in a line: Primary qHTS for small molecule stabilizers of the endoplasmic reticulum resident proteome: Secreted ER Calcium Modulated Protein (SERCaMP) assay (AID 1508630). Note: % is set by controls: 0 for no effect and ±100 for the full control effect. The procedure, abridged: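 The SH-SY5Y reporter protocol was run at 3 concentrations up to 38.3 uM (primary) or 11 concentrations (follow-up): 16 h compound, 100 nM thapsigargin for 4 h, then extracellular luciferase luminescence.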

A short description of assay [4]: A High-Content qHTS Against Drug Library for the Identification of Small Molecules that Inhibit DYT1 Early Onset Primary Dystonia-Associated Cell Pathology (AID 1645839; calls by dose curve; note: potency is the fitted concentration of half-maximal effect; for % pathology change, negative = correction: series mostly up to about 46 µM). The procedure, abridged:
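Cells were seeded and left for 24 h, then dosed with compound alongside tetracycline induction of mutant EGFP-TorsinA. They were incubated for 48 h, fixed in 4% paraformaldehyde, permeabilized and imaged for mislocalization (%pathology) and cell count.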

Assay [5] addresses Cytochrome P450 2D6 (Homo sapiens) (UniProt P10635). As to the kind of experiment: Cytochrome P450 family 2 subfamily D member 6 (CYP2D6) small molecule antagonists: luciferase biochemical (cell-free) qHTS assay (AID 1645840; active = well fitted curve in the direction sought with a large enough effect in the repeat runs; an effect the other way counts as inactive or inconclusive; note: nearly all actives have a fitted effect of over 55% in size; note: potency is the fitted concentration of half-maximal effect; for activity change, negative = inhibition: series mostly up to about 57 µM; % is set by controls: 0 for no effect and ±100 for the full control effect). The procedure, abridged: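 P450-Glo CYP2D6 system: proluciferin substrate converted by enzyme to luciferin, read by luminescence proportional to activity. Enzyme-substrate mix with compound 10 min at room temperature, then NADPH regeneration 1 h before detection reagent.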

For assay [6], the target named is Cytochrome P450 3A4 (Homo sapiens) (UniProt P08684). As to the kind of experiment: Cytochrome P450 family 3 subfamily A member 4 (CYP3A4) small molecule antagonists: luciferase qHTS assay (AID 1645841; active = well fitted curve in the direction sought with a large enough effect in the repeat runs; an effect the other way counts as inactive or inconclusive; note: nearly all actives have a fitted effect of over 45% in size). The procedure, abridged:
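P450-Glo CYP3A4 enzyme with proluciferin substrate preincubated 10 min with compound at room temperature, then NADPH regeneration 1 h. Luciferin detection reagent added for 20 min; luminescence recorded. Ketoconazole positive control.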

Assay [7] concerns the target Cytochrome P450 2C9 (Homo sapiens) (UniProt P11712). The experiment in a line: Cytochrome P450 family 2 subfamily C member 9 (CYP2C9) small molecule antagonists: luciferase biochemical (cell-free) qHTS assay (AID 1645842; active = well fitted curve in the direction sought with a large enough effect in the repeat runs; an effect the other way counts as inactive or inconclusive; note: nearly all actives have a fitted effect of over 55% in size; note: potency is the fitted concentration of half-maximal effect; for activity change, negative = inhibition: series mostly up to about 57 µM; % is set by controls: 0 for no effect and ±100 for the full control effect). The procedure, abridged: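 P450-Glo CYP2C9 system: proluciferin substrate with enzyme in mix containing 0.4% BSA, 10 min at room temperature, then NADPH regeneration solution added and incubated 1 h at 37C. Detection reagent stopped reaction; luminescence read after 20 min as RLU.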

Assay [8] deals with N-terminal Xaa-Pro-Lys N-methyltransferase 1 (Homo sapiens) (UniProt Q9BV86). The experiment in a line: Confirmatory qHTS for Inhibitors of N-terminal methyltransferase 1 (NTMT1): MTaseGlo Assay (AID 1645874). Note: potency is the fitted concentration of half-maximal effect; nearly all actives have a fitted effect of over 65% in size. In outline:
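Inhibition was derived from luminescence after SAH-to-ATP conversion, scaled between no-enzyme and DMSO wells, then fitted by 4-parameter Hill. Conditions: 125 nM NTMT1, 100 uM SAM, 1 uM SPKRIA, 30 min RT.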

The nature of assay [9]: Primary qHTS for inhibitors of nuclear receptor binding SET domain protein 2 (NSD2) in an isogenic RCH-ACV NSD2 p.E1099K mutant (9B) (AID 1645876). Note: nearly all actives have a fitted effect of over 70% in size. Note: potency is the fitted concentration of half-maximal effect.
Assay [10] is described as follows: Primary qHTS for inhibitors of nuclear receptor binding SET domain protein 2 (NSD2) in an RCH-ACV wild type WT cells (2C) (AID 1645877). Note: nearly all actives have a fitted effect of over 70% in size. Note: potency is the fitted concentration of half-maximal effect.

Results filed as inconclusive are left out. A number with no mark means an inactive call. Active and inactive are the calls of the source. Unless noted, calls come from the whole dose curve; as a rule, active = well fitted curve in the direction sought with a large enough effect; inconclusive = small, poorly fitted or top-dose-only effect, or another doubt; inactive = no such curve, though single readings can be large; an effect the other way counts as inactive or inconclusive. Numbered stars: 1 amine (or outer) side, 2 acyl side, 3 side chain; on linkers, the order of the positions; unused ones are H or OH. Bridge positions count the residues as written; N and C are the ends. Square brackets hold non-standard residues; d marks the D form. Peptide text beside a SMILES is read from it. I, II: the chains in the order shown. Actinocin(9to1) = Cc1c2oc3c(C)ccc(C(=O)[*:1])c3nc-2c(C(=O)[*:2])c(N)c1=O; NMeV = CN[C@H](C(=O)O)C(C)C; Sar = CNCC(=O)O

Chain of Cytochrome P450 2C9 (Homo sapiens) (P11712 whole entry, looked up): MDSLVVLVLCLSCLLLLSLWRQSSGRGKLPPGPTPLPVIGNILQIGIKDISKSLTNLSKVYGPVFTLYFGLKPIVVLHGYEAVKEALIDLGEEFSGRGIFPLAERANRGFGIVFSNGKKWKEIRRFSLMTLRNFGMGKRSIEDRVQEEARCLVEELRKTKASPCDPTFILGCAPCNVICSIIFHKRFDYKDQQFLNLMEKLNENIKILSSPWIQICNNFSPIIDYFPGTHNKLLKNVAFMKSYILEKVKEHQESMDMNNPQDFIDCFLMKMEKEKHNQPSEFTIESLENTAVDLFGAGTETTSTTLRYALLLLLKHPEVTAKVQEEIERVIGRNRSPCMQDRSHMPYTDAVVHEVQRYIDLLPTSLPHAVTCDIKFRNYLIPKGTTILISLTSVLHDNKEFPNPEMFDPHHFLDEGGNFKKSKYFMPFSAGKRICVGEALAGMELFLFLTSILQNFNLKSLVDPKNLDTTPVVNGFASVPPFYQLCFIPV
Chain of Calcium and integrin-binding protein 1 (Homo sapiens) (Q99828 whole entry, looked up): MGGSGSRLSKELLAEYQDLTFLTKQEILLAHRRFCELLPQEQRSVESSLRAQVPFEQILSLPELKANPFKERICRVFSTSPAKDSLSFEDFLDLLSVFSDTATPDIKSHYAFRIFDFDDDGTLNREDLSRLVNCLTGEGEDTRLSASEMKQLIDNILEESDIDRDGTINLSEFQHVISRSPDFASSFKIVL
Chain of Cytochrome P450 2D6 (Homo sapiens) (P10635 whole entry, looked up): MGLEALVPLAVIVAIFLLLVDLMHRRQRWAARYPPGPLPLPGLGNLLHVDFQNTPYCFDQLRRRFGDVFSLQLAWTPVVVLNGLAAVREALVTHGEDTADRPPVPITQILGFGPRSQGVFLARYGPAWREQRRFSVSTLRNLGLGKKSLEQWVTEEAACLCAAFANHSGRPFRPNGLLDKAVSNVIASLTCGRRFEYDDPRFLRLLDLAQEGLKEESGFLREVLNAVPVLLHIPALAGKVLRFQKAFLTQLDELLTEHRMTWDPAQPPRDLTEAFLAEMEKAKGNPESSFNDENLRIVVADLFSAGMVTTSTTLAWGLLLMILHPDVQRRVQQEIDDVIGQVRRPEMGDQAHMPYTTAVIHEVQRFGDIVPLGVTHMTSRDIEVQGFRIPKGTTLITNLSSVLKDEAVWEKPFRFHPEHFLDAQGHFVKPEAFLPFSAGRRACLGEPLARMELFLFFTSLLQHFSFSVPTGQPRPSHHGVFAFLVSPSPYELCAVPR
Chain of N-terminal Xaa-Pro-Lys N-methyltransferase 1 (Homo sapiens) (Q9BV86 whole entry, looked up): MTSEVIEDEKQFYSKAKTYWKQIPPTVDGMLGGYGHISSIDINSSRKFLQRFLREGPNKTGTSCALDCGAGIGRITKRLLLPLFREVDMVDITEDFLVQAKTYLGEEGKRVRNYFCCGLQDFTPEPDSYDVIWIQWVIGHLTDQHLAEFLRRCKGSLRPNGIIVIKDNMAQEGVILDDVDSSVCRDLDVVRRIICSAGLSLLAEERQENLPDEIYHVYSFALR
Chain of Cytochrome P450 3A4 (Homo sapiens) (P08684 whole entry, looked up): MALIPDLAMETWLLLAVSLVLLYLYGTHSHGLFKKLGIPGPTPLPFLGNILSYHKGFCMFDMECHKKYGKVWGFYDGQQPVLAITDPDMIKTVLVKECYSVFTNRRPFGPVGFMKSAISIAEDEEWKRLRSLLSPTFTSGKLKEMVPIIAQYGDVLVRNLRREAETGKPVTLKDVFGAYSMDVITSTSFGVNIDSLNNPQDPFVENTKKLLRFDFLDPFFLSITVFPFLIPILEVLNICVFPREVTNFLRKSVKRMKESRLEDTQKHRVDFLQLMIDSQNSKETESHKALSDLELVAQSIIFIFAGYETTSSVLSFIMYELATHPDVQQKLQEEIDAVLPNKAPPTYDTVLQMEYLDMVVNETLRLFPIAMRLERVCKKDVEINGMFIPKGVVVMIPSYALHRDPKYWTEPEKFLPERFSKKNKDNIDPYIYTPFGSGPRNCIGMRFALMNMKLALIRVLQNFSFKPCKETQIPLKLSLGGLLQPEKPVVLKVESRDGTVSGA

Consider `Nc1ccn([C@@H]2O[C@H](CO)[C@@H](O)C2(F)F)c(=O)n1`, for which the Potency entry in [1], in [2], in [3], in [4], in assay [5] and in assay [7] was “inactive” throughout. Moreover, the outcome in [6] was inactive.
`Cc1c(C)n(Cc2ccccc2)c2ccc(C(=O)OCCN(C)C)cc12`: the Potency result in [1], in assay [2] and in assay [3] was “inactive” throughout. Moreover, the Potency in assay [4] was 11.2 µM (active); in [5], 13.8 µM (active); in assay [7], 12.3 µM (active); in assay [8], 5.78 µM (active); in [9], 10.6 µM (active); in assay [10], 9.44 µM (active).
With `CCCCc1nc(Cl)c(CO)n1Cc1ccc(-c2ccccc2-c2nn[nH]n2)cc1`, the Potency result in [1], in assay [2], in assay [3], in assay [4], in [5] and in [9] was “inactive” throughout. Besides, in assay [10], the Potency entry was “inactive”. Moreover, the Potency in assay [7] was 2.68 µM (active).
As for `CC(=O)N/N=C/c1ccc([N+](=O)[O-])o1`, the Potency entry in [1], in [2], in [3], in assay [4] and in [7] was “inactive” each time. Moreover, the Potency in assay [5] is 15.5 µM (active); in assay [9], 9.44 µM (active); in [10], 8.41 µM (active).
On to `NC[C@H]1O[C@H](O[C@H]2[C@H](O[C@@H]3O[C@H](CO)[C@@H](O)[C@H]3O)C(O)[C@H](N)C[C@@H]2N)[C@H](N)[C@@H](O)[C@@H]1O` (some centres undefined), for which the activity change in [1] is -8.96% [at 0.858 µM]. Also, the Potency entry in assay [2] is “inactive”. Also, the activity change, negative = inhibition in assay [3] is -22.5% [at 7.35 µM]; in assay [5], 6.46% [at 11.5 µM]; in assay [7] it was 8.72% [at 11.5 µM]. For the same molecule, in [4], the % pathology change, negative = correction was 1.85% [at 9.22 µM].
As to `OC[C@H]1O[C@@H](n2cnc3c(=S)nc[nH]c32)[C@H](O)[C@@H]1O`, the Potency result in [1], in assay [2], in assay [3], in assay [4] and in assay [5] was “inactive” each time. For the same molecule, the Potency was 11 µM (active) in [7], 0.473 µM (active) in [9] and 0.422 µM (active) in [10].
With `NCCc1ccn[nH]1`, the Potency entry in assay [1], in assay [2], in assay [3], in assay [4], in assay [5] and in assay [7] was “inactive” throughout. Besides, the Potency entry in assay [9] and in assay [10] was “inactive” throughout.
On to `CC(=O)CC(c1ccc([N+](=O)[O-])cc1)c1c(O)c2ccccc2oc1=O` (centres undefined), for which the Potency entry in [1], in [2], in assay [3], in assay [4], in [5] and in assay [9] was “inactive” in each case. In addition, in [10], the Potency result was “inactive”. For the same molecule, in assay [7], the Potency is 2.19 µM (active).
On to `COC1=CC(=O)C[C@@H](C)[C@]12Oc1c(Cl)c(OC)cc(OC)c1C2=O`, for which the Potency entry in [1], in assay [2], in [3], in assay [4], in assay [5] and in assay [7] was “inactive” throughout.
Take `Cc1c2oc3c(C)ccc(C(=O)N[C@@H]4C(=O)N[C@H](C(C)C)C(=O)N5CCC[C@H]5C(=O)N(C)CC(=O)N(C)[C@@H](C(C)C)C(=O)O[C@@H]4C)c3nc-2c(C(=O)N[C@@H]2C(=O)N[C@H](C(C)C)C(=O)N3CCC[C@H]3C(=O)N(C)CC(=O)N(C)[C@@H](C(C)C)C(=O)O[C@@H]2C)c(N)c1=O` (I: T[dV]P[Sar][NMeV] / II: T[dV]P[Sar][NMeV]; ester I:1-I:C, II:1-II:C; linker I:N-II:N via Actinocin(9to1)): the Potency result in [1], in assay [2], in [3], in [4], in assay [5] and in [7] was “inactive” throughout. Also, the Potency entry in [9] and in [10] was “inactive” each time.
Turning to `Cc1cccc(C)c1NC(=O)CN1CCN(CCCC(c2ccc(F)cc2)c2ccc(F)cc2)CC1`, the Potency entry in assay [1], in [2], in assay [3] and in assay [4] was “inactive” each time. Moreover, the Potency is 2.75 µM (active) in [5], 19.5 µM (active) in [7], 23.7 µM (active) in [9] and 11.9 µM (active) in assay [10].
